Inhibition data for nine compounds are collected here from ChEMBL document CHEMBL1961873, “Compounds: GSK PKIS; Assays: Nanosyn kinase panel” (2012).

The target of assay [1] is T1, Inhibitor of nuclear factor kappa-B kinase subunit epsilon (Homo sapiens) (UniProt Q14164).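 Note: reported values are averaged percent inhibition figures against human IKKε.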
T1 sequence (whole entry): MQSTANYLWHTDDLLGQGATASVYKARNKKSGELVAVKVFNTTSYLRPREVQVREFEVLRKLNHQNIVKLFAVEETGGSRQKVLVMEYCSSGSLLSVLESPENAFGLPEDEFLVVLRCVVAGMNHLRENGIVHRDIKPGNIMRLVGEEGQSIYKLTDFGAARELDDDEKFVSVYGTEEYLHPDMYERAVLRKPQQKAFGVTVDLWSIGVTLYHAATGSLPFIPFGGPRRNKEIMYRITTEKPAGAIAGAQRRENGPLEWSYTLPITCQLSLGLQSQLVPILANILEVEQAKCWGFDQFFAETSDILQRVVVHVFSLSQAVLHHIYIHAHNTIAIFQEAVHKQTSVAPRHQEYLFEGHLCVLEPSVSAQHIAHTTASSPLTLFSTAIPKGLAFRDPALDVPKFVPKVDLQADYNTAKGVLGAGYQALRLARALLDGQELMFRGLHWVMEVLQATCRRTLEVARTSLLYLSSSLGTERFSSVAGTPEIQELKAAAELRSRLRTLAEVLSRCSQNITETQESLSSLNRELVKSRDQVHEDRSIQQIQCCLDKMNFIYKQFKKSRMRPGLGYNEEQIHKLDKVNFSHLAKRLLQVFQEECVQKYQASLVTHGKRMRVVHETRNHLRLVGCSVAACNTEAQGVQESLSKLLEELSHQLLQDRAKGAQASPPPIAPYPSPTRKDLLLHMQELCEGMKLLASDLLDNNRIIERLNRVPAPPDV
The conditions noted are these: at 1 µM.

Assay [2] deals with T2, Serine/threonine-protein kinase Nek1 (Homo sapiens) (UniProt Q96PY6).
T2 sequence (whole entry): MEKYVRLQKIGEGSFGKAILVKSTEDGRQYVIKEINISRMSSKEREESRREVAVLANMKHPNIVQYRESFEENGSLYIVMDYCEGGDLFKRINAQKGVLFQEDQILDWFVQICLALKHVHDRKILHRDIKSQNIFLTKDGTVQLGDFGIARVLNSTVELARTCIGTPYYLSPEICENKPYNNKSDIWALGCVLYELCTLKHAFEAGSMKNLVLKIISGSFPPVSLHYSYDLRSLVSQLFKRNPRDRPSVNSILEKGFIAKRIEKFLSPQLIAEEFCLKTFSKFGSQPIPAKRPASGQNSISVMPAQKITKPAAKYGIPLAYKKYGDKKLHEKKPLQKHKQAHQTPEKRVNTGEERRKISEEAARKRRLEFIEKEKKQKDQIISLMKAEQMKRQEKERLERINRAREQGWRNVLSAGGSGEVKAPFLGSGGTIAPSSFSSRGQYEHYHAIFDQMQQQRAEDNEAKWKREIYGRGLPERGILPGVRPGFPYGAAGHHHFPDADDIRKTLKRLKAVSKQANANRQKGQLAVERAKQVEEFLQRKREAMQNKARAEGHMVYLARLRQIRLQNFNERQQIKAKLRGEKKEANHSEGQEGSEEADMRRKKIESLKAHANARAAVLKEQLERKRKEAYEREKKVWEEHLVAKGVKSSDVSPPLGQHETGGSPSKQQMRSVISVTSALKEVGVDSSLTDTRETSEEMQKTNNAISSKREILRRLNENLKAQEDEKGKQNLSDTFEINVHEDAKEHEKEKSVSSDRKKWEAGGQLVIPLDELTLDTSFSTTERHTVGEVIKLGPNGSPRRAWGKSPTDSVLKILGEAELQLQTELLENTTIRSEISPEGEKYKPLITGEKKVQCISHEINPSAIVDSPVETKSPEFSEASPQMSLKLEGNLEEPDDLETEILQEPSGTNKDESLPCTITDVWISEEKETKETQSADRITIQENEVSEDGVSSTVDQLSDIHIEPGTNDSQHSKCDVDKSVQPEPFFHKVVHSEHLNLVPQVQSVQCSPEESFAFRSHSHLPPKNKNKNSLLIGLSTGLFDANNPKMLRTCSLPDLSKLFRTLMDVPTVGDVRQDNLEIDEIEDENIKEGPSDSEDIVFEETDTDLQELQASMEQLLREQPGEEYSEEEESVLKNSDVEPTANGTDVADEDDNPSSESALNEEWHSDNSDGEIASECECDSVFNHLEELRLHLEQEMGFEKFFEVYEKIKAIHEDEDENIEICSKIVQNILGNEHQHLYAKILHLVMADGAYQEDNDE
The conditions noted are these: at 0.1 µM.

Assay [3] concerns the target T2, Serine/threonine-protein kinase Nek1 (Homo sapiens). As to conditions: at 1 µM.
For assay [4], the target named is T3, Serine/threonine-protein kinase Nek2 (Homo sapiens) (UniProt P51955).
T3 sequence (whole entry): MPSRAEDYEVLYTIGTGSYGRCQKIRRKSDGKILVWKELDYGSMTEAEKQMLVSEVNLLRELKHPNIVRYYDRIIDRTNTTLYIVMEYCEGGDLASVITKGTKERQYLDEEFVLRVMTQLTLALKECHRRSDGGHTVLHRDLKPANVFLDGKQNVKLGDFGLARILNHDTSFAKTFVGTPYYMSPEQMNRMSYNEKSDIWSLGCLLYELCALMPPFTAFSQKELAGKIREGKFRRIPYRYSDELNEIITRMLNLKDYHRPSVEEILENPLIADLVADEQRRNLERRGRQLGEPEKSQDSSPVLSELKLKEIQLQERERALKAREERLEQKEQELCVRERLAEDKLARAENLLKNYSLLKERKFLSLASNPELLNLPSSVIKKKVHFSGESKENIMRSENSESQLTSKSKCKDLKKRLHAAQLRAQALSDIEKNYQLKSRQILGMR
The conditions noted are these: at 0.1 µM.

The target of assay [5] is T3, Serine/threonine-protein kinase Nek2 (Homo sapiens). As to conditions: at 1 µM.
The target in assay [6] is Serine/threonine-protein kinase Nek6 (Homo sapiens) (UniProt Q9HC98). As to conditions: at 0.1 µM.
Chain of Serine/threonine-protein kinase Nek6 (Homo sapiens) (Q9HC98 whole entry): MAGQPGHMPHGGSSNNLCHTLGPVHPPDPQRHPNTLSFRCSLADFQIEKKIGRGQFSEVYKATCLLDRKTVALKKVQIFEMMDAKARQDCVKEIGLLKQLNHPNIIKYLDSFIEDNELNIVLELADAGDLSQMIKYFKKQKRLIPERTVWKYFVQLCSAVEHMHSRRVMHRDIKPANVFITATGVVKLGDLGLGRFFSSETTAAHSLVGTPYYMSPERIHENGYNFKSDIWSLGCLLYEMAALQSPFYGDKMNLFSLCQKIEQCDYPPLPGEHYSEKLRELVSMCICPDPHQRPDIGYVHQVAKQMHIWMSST
For assay [7] the target is unchanged. The conditions noted are these: at 1 µM.
Assay [8] concerns the target Serine/threonine-protein kinase Nek7 (Homo sapiens) (UniProt Q8TDX7). The conditions noted are these: at 0.1 µM.
For assay [9] the target is unchanged. The conditions noted are these: at 1 µM.
Assay [10] concerns the target T4, Serine/threonine-protein kinase Nek9 (Homo sapiens) (UniProt Q8TD19).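 Note: reported value is the mean percent inhibition of NEK9.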
T4 sequence (whole entry): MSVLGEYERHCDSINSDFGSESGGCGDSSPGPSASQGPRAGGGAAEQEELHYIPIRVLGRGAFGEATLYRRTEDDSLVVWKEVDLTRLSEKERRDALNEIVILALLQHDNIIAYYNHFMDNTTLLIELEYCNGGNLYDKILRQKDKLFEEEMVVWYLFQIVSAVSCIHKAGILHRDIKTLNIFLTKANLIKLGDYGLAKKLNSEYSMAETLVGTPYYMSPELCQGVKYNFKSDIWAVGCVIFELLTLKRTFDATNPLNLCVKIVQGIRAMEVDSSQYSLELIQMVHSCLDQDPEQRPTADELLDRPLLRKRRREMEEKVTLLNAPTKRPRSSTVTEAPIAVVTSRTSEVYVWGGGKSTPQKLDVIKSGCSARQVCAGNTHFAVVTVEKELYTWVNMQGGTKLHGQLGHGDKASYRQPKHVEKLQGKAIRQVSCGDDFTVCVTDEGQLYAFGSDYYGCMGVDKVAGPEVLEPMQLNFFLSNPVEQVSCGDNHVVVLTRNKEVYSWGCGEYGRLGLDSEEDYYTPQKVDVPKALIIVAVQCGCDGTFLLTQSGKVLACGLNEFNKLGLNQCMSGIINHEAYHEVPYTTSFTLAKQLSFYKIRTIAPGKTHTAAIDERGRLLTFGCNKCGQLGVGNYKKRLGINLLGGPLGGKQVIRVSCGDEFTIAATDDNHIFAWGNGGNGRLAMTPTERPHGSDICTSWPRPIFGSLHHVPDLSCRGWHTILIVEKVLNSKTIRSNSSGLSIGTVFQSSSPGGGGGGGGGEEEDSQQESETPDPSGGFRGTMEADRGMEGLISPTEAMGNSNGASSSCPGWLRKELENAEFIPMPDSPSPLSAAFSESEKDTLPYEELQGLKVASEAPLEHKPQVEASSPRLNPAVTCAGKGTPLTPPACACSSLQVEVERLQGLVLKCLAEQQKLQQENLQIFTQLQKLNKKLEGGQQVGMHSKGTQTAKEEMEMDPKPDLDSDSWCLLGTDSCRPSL
As to conditions: at 0.1 µM.

The inhibition is the drop in the measured response relative to a control, in per cent.

Chain of Serine/threonine-protein kinase Nek7 (Homo sapiens) (Q8TDX7 whole entry, looked up): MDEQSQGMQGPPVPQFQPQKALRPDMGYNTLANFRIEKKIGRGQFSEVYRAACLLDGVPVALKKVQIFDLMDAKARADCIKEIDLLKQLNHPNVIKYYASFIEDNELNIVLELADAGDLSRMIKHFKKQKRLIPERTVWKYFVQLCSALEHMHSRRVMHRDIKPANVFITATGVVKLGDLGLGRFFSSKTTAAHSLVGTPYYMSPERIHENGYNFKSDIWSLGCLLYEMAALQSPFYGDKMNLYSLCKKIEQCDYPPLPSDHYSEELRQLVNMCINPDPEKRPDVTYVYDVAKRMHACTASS

With `COc1cc2ncn(-c3cc(OCc4ccccc4Cl)c(C(N)=O)s3)c2cc1OC`, the inhibition came out at 2.71% in assay [1]; 3.45% in assay [2]; 15.5% in assay [3]; 3.49% in [4]; 37.3% in [5]; 1.95% in [6]. Besides, the inhibition is -3.5% in assay [7], 4.31% in assay [8], 1.21% in assay [9] and 9.22% in assay [10].
As to `Nc1ncnc2occ(-c3ccc(NC(=O)Nc4cc(C(F)(F)F)cc(C(F)(F)F)c4)cc3)c12`, the inhibition in [1] is 5.33%; in assay [2] it was 1.24%; in assay [3] it was 6.51%; in assay [4], 3.72%; in assay [5], 15.5%; in [6], -0.98%. For the same compound, the inhibition in assay [7] amounted to 0.99%; in assay [8] it was 2.34%; in assay [9] it was 0.46%; in assay [10], 5.43%.
Take `NS(=O)(=O)c1ccc(N/N=C2\C(=O)Nc3ccc(C(=O)NCCc4c[nH]cn4)cc32)cc1`: the inhibition was 19% in [1]; 2.19% in assay [2]; -1.06% in [3]; 5.57% in assay [4]; 5.42% in [5]; 3.45% in assay [6]. Also, the inhibition in [7] stood at 1.65%; in assay [8], 4.83%; in assay [9], 7.05%; in assay [10], 10.2%.
Take `CCn1c(-c2nonc2N)nc2c(C#CC(C)(C)O)nc(OC[C@@H](N)c3ccccc3)cc21`: the inhibition is 34.9% in [1]; 0.04% in assay [2]; 3.08% in assay [3]; -1.09% in assay [4]; 1.53% in assay [5]; -0.14% in assay [6]. The inhibition was 3.35% in [7], 0.12% in [8], -0.33% in assay [9] and -3.59% in assay [10].
Take `COc1cc2ncn(-c3cc(O[C@H](C)c4ccccc4Cl)c(C(N)=O)s3)c2cc1OC`: the inhibition in assay [1] is 6.91%; in assay [2], 29.8%; in assay [3], 67.8%; in assay [4] it was 12.1%; in [5], 48.8%; in assay [6], 2.67%. The inhibition in assay [7] came to 4.93%; in assay [8] it was 3.58%; in assay [9], 4.26%; in assay [10], 62%.
For the compound `CC1=C(C(=O)Nc2ccc3[nH]ncc3c2)C(c2ccc(Cl)c(Cl)c2)CC(=O)N1` (stereo not given), the inhibition in [1] was -0.94%; in assay [2] it was 0.09%; in assay [3] it was -0.51%; in assay [4], 1.92%; in assay [5], 1.44%; in [6] it was -0.99%. The inhibition in [7] was -2.51%; in assay [8], 2.34%; in assay [9], 3.79%; in assay [10], 7.85%.
On to `COc1ccc(-c2ccncc2)cc1C(N)=O`, for which the inhibition in [1] is 6.43%; in assay [2], 3.59%; in assay [3], 6.47%; in assay [4], 5.42%; in assay [5], 6.48%; in [6], -0.26%. Moreover, the inhibition in [7] came to 1.43%; in assay [8], 3.68%; in [9] it was 8.72%; in [10] it was 4.72%.
On to `O=C1NC(=O)C(N2CCc3ccccc32)=C1c1ccc(Cl)cc1`, for which the inhibition in assay [1] was 3.58%; in [2], 3.18%; in assay [3], 2.69%; in assay [4], 6.49%; in assay [5] it was 7.76%; in assay [6], -0.04%. Also, the inhibition was -0.02% in [7], 6.9% in [8], 4.24% in [9] and 5.67% in [10].
With `Nc1nc(-c2ccccn2)c(-c2ccc3ncccc3n2)s1`, the inhibition in assay [1] came out at 5.46%; in [2] it was 2.32%; in [3], 4.91%; in assay [4] it was 3.61%; in assay [5], 2.7%; in assay [6] it was 3.95%. The inhibition in assay [7] is 1.16%; in [8] it was 3.03%; in [9], 2.77%; in assay [10] it was 6.33%.
